Only some compounds are listed: those with a hit (about 1.3% of all), similar ones and a draw of the others.
GRP78 ERSR act – induces the endoplasmic reticulum stress response in human glioma cells | hit rate 0.02% among 420,000 | Potency, µM, inactives show at the highest dose activation, most hits filed as activators | U87-MG GRP78 promoter luciferase reporter, 16 h; note: potency is the fitted concentration of half-maximal effect; series mostly up to about 76 µM; % of control where 0% means no effect; nearly all actives have a fitted effect of over 35% in size
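ERSR induction read as luciferase luminescence (Bright-Glo, 10 min at room temperature) in stably transfected human U87-MG glioma cells exposed to compounds for 16 h, using GRP78 as sensor.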
ALOX12 inh – blocks human arachidonate 12S-lipoxygenase; AID 1671190; hit rate 1.1% among 580,000; Potency, µM (doses to about 108 µM), without a hit: top-dose activity change, negative = inhibition, usual class: inhibitors; purified 12hLO, xylenol orange hydroperoxide absorbance; note: potency is the fitted concentration of half-maximal effect; % is set by controls: 0 for no effect and ±100 for the full control effect
Target sequence (P18054 whole entry, looked up): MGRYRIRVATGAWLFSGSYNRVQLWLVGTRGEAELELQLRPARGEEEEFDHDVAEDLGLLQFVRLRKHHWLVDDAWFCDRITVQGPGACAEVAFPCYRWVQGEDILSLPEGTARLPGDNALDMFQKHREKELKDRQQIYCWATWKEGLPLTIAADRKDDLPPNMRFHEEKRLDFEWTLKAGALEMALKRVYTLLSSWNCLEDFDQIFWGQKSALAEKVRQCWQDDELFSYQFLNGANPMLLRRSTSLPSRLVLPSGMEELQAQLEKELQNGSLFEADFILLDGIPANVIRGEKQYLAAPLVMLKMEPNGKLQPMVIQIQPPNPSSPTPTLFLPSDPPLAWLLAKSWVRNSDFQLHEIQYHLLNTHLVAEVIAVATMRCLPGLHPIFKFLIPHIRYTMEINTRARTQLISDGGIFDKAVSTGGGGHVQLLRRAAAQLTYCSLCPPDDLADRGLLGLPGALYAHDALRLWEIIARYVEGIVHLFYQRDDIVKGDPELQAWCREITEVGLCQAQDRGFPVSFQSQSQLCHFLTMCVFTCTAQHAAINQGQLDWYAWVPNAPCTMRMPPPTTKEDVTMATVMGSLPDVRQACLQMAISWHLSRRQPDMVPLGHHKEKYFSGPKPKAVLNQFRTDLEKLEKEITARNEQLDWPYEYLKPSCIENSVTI
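Purified human 12hLO at 150 nM in 25 mM Hepes, 0.01% Triton X-100, pH 7.0, preincubated 15 min at room temperature with compound. Reaction started with 40 uM arachidonic acid, 30 min at room temperature. Hydroperoxide measured by Fe-xylenol orange, 573/405 nm absorbance ratio.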
Vif-A3G inh – Vif-A3G binding inhibition | hit rate 0.076% among 410,000 | Potency, µM (doses to about 46.1 µM), without a hit: top-dose activity, negative = active, usual class: inhibitors | HeLa A3G-eYFP + Vif (tagged APOBEC3G with the HIV-1 protein that degrades it), YFP fluorescence, overnight; note: potency is the fitted concentration of half-maximal effect; % is set by controls: 0 for no effect and ±100 for the full control effect; nearly all actives have a fitted effect of over 60% in size
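Read-out is eYFP fluorescence (Ex 488/Em 500-530) from Vif-expressing HeLa A3G-eYFP cells; more signal means A3G escaped Vif-mediated degradation. Cells plated overnight, compound pinned in, incubated overnight at 37 deg C.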
TRPML1 inh – inhibitors of human TRPML1 channel. AID 624415. TRPML1-inducible cells, Ca2+ dye fluorescence, FDSS; stronger effect = lower value; inhibition of EC80 agonist-evoked calcium signal. Q9GZU1. hit rate 0.02% among 390,000. activity change, negative = inhibition, % (concentration not given with the values); in the data active = activity change below about -50%; inconclusive = between about -30% and that limit;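 note: stimulus is agonist 54-4 at its EC80 concentration; % is set by controls: 0 for no effect and ±100 for the full control effect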
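Tet-induced TRPML1-DL cells loaded with Ca8 no-wash calcium dye were read kinetically on FDSS. Compound addition was followed by EC80 agonist 54-4 (4 uM final); inhibition was read over 110 s.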
TRPML1 ag – agonists of human TRPML1 channel; TRPML1-expressing cells, Ca2+ dye fluorescence, FDSS; activation, % (concentration not given with the values); AID 624414; hit rate 0.12% among 410,000; in the data active = activation above about 50%; inconclusive = mostly about 30% to 49%; note: 0% is about no effect
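Tetracycline-induced TRPML1-DL cells are seeded and incubated overnight before loading with a no-wash Ca2+ dye and quencher. Agonist activity is taken from the 110 s fluorescence read following compound pin-transfer on an FDSS, before EC80 54-4 challenge.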
Vif-APOBEC3F blk – blocks the Vif interaction with APOBEC3F; HeLa A3F-eYFP + Vif (tagged APOBEC3F with the HIV-1 protein that degrades it), YFP fluorescence increase; Potency, µM (series often up to 46.1 µM), inactives show top-dose activity, negative = active; hit rate 0.2% among 390,000; AID 602313; note: potency is the fitted concentration of half-maximal effect; % of control where 0% means no effect; nearly all actives have a fitted effect of over 65% in size
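HeLa cells stably expressing A3F-eYFP plus Vif, plated and incubated overnight at 37 deg C, then exposed to compounds overnight at 37 deg C. Blocked degradation read as raised yellow fluorescence (Ex 488/Em 500-530).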
* = called active by the depositor; u = inconclusive; x = no result given; ! = not confirmed by another sample; [ ] = another dose, or the depositor's remark. Unless noted, calls come from the whole dose curve; as a rule, active = well fitted curve in the direction sought with a large enough effect; inconclusive = small, poorly fitted or top-dose-only effect, or another doubt; inactive = no such curve, though single readings can be large; an effect the other way counts as inactive or inconclusive.

SMILES	GRP78 ERSR act	ALOX12 inh	Vif-A3G inh	TRPML1 inh	TRPML1 ag	Vif-APOBEC3F blk
Cc1cc(OC(=O)c2ccccc2Cl)c([N+](=O)[O-])c(=O)[nH]1	-5%	40µM*	2%	-7	-1	3%
Cc1ccccc1-c1nc2ccc3ccccc3c2c2c1CCCC2	x	-15%	x	x	x	x
CC1CCN(C(=O)c2cc3c(ccc4ccccc43)o2)CC1	-11%	45µM*	1%	7	0	2%
CCCNC(=O)Nc1ccc(-c2noc(-c3ccco3)n2)cc1	x	-7%	x	x	x	x
COc1ccc(/C=N/NC(=S)NCCc2ccccc2)cc1	-2%	u	-1%	34	3	16%
Cc1ccccc1Nc1n[nH]c(=S)s1	-1%	u	0%	14	0	7%
N#C/C(=C(/O)CCl)c1nnc2n1CCCCC2	-1%	-9%	-1%	-2	0	-20%
Cc1ccc(C)c(C(=O)N2CCC3(CC2)NC(=O)N(c2cccc(F)c2)N3)c1	x	2.2µM*	x	x	x	x
Cc1sc(NC(=O)C2CCCC2)c(C#N)c1C	-2%	u	1%	-5	0	3%
C=CC(=O)CCCCC	x	-12%[176 µM]	x	x	x	x
CCCCc1nn2cc(-c3ccc(C)cc3)nc2s1	x	28%	x	x	x	x
CCc1ccc(Nc2n[n+](-c3ccccc3)c(-c3ccc(OCc4ccccc4)cc3)s2)cc1	-5%	22µM*	3%	41	1	-11%
COCCCNc1nc(NCc2ccccc2OC)c2cnn(C)c2n1	x	u	x	-12	3	x
CCNc1nc(-c2ccc(NC(C)=O)cc2F)cs1	x	7.1µM*	x	x	x	x
Brc1ccc(-c2nnc(COc3cccc(-n4cnnn4)c3)o2)o1	x	-23%	x	x	x	x
CCOC(=O)C1=C(C)N=c2s/c(=C\c3ccc(OCC(=O)O)cc3)c(=O)n2C1c1ccc(Cl)cc1 (stereo not drawn)	-1%	u	-1%	-4	3	u
COc1cc(-c2nnc(SCC(=O)Oc3ccccc3Cl)o2)cc(OC)c1OC	22µM*	0%	2%	0	-1	4%
COc1ccc(OCCOC(=O)c2cc(C)nc3ccccc23)cc1	x	3%	x	x	x	x
Oc1ccc2ccccc2c1SSc1c(O)ccc2ccccc12	-9%	1.7µM*	x	x	x	x
C#CCN(C)C(=O)[C@@H](C)C1CC[C@@]2(C)Cc3sc(NC(=O)C4CC4)nc3[C@@H](C)[C@@H]2[C@H]1O (stereo partly drawn)	x	112µM*	x	x	x	x
Cc1cc(S(=O)(=O)Nc2ccc(O)c(Sc3nc4ccccc4s3)c2)ccc1Cl	-4%	u	-1%	7	3	6%
Cc1cccc(N/N=C/c2ccc(C#N)cc2)c1	x	18µM*	x	x	x	x
Clc1cccc(-c2nn3c(Cn4cnc5ccccc54)nnc3s2)c1	-5%	10µM*!	0%	7	-1	-9%
Cc1cccc(/C=C/C(=O)c2cc3ccccc3oc2=O)c1	x	-14%	x	x	x	x
Cc1cc2c(cc1C)-c1ccccc1C2=O	x	32%	x	x	x	x
SMILES	GRP78 ERSR act	ALOX12 inh	Vif-A3G inh	TRPML1 inh	TRPML1 ag	Vif-APOBEC3F blk
CN(C)c1ccc(C(=C2C=CC(=[N+](C)C)C=C2)c2ccccc2)cc1	-12%	0.32µM*	x	x	x	x
CCOc1ccc(Nc2nc(C)c(NC(=O)c3ccc(C)cc3)c(Nc3ccc(OCC)cc3)n2)cc1	-4%	22µM*	-5%	14	-1	-3%
COc1ccc(-n2c(=S)[nH]c3[nH]ncc3c2=O)cc1	-1%	15%	0%	-2	0	8%
C/C(=N\Nc1cccc(C(F)(F)F)c1)c1ccc(O)cc1	3%	35µM*	-3%	8	0	-8%
CSc1nc2c(c(=O)[nH]1)C(c1ccccc1Cl)CC(=O)N2 (stereo not drawn)	-4%	-2%	-1%	-8	0	-8%
CCCNC(=O)C(C)NC(=O)CCc1c[nH]c2ccccc12 (stereo not drawn)	x	-1%	x	x	x	x
CC1CC2=C(NC(=S)NC2c2cccc(F)c2)/C(=C/c2cccc(F)c2)C1 (stereo not drawn)	-2%	28µM*	0%	-4	1	u
Cc1ccc(C(Nc2ccccn2)c2ccc3cccnc3c2O)cc1 (stereo not drawn)	-2%	18µM*	-9%	10	1	-20%
Cc1ccc(NC(=O)CSc2nc(O)cc(=O)n2C)cc1	-2%	0%[57.4 µM]	1%	-5	0	6%
O=C(NCCO)C(O)(c1ccccc1)c1ccccc1	x	9%	x	x	x	x
COc1ccccc1-c1cc(NCc2cnc(C)cn2)ncn1	-3%	5.6µM*	x	x	x	x
Cc1ccc(C(=O)C(C)OC(=O)C23CC4CC(CC(O)(C4)C2)C3)cc1 (stereo not drawn)	x	-20%	x	x	x	x
Cc1ccc(S(=O)(=O)c2cc3ccccc3oc2=Nc2ccc3c(c2)OCO3)cc1	-4%	-7%	-18%	6	0	22µM*
CC(Sc1ncc(C(F)(F)F)cc1Cl)C(=O)NC(C)c1ccc(F)cc1 (stereo not drawn)	x	39%	x	x	x	x
CCCN1C(SCC(=O)N2CCC(C)CC2)=NS(=O)(=O)c2ccccc21	x	-12%	x	x	x	x
O=C(Nc1ccc(Cl)cn1)c1cccc(S(=O)(=O)N2CCCCCC2)c1	-5%	-40%	20µM*	30	2	0%
C/C(=N\NC(=S)NCc1ccccc1)c1ccc2c(c1)OCCO2	3%	35µM*	6%	-5	3	3%
O=C(c1ccco1)N(CCC(c1ccccc1)c1ccco1)Cc1ccccc1 (stereo not drawn)	-3%	u	-8%	54	1	-5%
CC1=CC(=O)C(Sc2ccc(C)cc2)=CC1=O	-13%	1.1µM*	u	18	1	u
CCOc1ccc(C2CCCN2S(=O)(=O)CCN(C)S(=O)(=O)c2ccc(F)cc2)cc1 (stereo not drawn)	x	-7%	x	x	x	x
Cc1cc(C(=O)OC(C)C(=O)NC(N)=O)c2ccccc2n1 (stereo not drawn)	x	19%	x	x	x	x
CC(Cc1cccnc1)Nc1cc(-c2ccccc2F)nc2ccnn12 (stereo not drawn)	x	47%	x	x	x	x
CC(C)(C)S(=O)N1Cc2cc(C(=O)N3CCOCC3)nc(-c3cccc(Br)c3)c2[C@@H]1CCO (stereo partly drawn)	-3%	5µM*	0%	-2	0	x
CC(C)CNC(=O)C(=O)O	x	-24%	x	x	x	x
CC(=O)Nc1sc2c(c1-c1nc3ccccc3s1)CCN(C(C)C)C2	-7%	x	11µM*	19	10	11µM*
CCN1CCC(N(Cc2ccco2)C(=O)Nc2cc(Cl)ccc2C(=O)OC)CC1	x	6.3µM*	x	x	x	x
Cc1ccc(/C=C/C(=O)c2ccc(C)o2)o1	x	-61%	x	x	x	x
CCc1nc2ccccc2n1CCCCOc1cccc(C)c1	-3%	40µM*	0%	4	4	3%

Screening results (PubChem)
